# Measurements from the supplement of paper PMC6555819.
# Assays:
# Assay in all cases: PBM binding z-score (relative to random genomic background probes); higher = stronger binding; sequences stand for … in GC…GCGATTGACAGCGTAGAATGAAGG
# [1] = system: FXR:RXRa (NR concentration 270 nM, RXRa partner concentration 90 nM)
# Procedure, shortened: (§1)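 The probes on custom Agilent 4×180K protein-binding microarrays were double-stranded, with 34-nt variable regions bearing direct-repeat seeds, single-nucleotide variants, half-site ablations and random human genomic background sequences. Incubation lasted 1 h with ligand-free nuclear receptor dimers in PBS pH 7.4, 2% milk, 0.02% Triton X-100, 1 mM DTT, 0.2 mg/mL BSA and 0.4 mg/ml salmon testes DNA. Antibodies against each partner (one per run) detected bound dimers, and fluorescence scans were regression-normalized. Binding z-scores take the random background probes as reference.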
# [2] = system: LXRa:RXRa (NR concentration 270 nM, RXRa partner concentration 90 nM)
# Procedure, shortened: as §1
# [3] = system: LXRa homodimer (NR concentration 270 nM)
# Procedure, shortened: as §1
# [4] = system: LXRb:RXRa (NR concentration 270 nM, RXRa partner concentration 90 nM)
# Procedure, shortened: as §1
# [5] = system: LXRb homodimer (NR concentration 270 nM)
# Procedure, shortened: as §1
# [6] = system: PPARa:RXRa (NR concentration 270 nM, RXRa partner concentration 90 nM)
# Procedure, shortened: as §1
# [7] = system: PPARg:RXRa (NR concentration 180 nM, RXRa partner concentration 90 nM)
# Procedure, shortened: as §1
# [8] = system: PPARg:RXRa 270nM:90nM, anti-RXR (NR concentration 270 nM, RXRa partner concentration 90 nM)
# Procedure, shortened: as §1
# [9] = system: PPARg:RXRa 30nM:10nM, anti-RXR (NR concentration 30 nM, RXRa partner concentration 10 nM)
# Procedure, shortened: as §1
# [10] = system: PPARg:RXRa 90nM:30nM, anti-RXR (NR concentration 90 nM, RXRa partner concentration 30 nM)
# Procedure, shortened: as §1
# [11] = system: PPARg:RXRa DBDmut IVT, anti-RXR (DBD mutation: RXRa K156A/R161A, NR concentration 270 nM, RXRa partner concentration 90 nM)
# Procedure, shortened: as §1
# [12] = system: PPARg:RXRa IVT, anti-PPARg (NR concentration 270 nM, RXRa partner concentration 90 nM)
# Procedure, shortened: as §1
# [13] = system: PPARg DBDmut:RXRa IVT, anti-PPARg (DBD mutation: PPARg1 K132A/R137A, NR concentration 270 nM, RXRa partner concentration 90 nM)
# Procedure, shortened: as §1
# [14] = system: PPARg DBDmut IVT, anti-PPARg (DBD mutation: PPARg1 K132A/R137A, NR concentration 270 nM)
# Procedure, shortened: as §1
# [15] = system: PPARg homodimer (NR concentration 180 nM)
# Procedure, shortened: as §1
# [16] = system: PXR:RXRa (NR concentration 270 nM, RXRa partner concentration 90 nM)
# Procedure, shortened: as §1
# [17] = system: PXR homodimer (NR concentration 270 nM)
# Procedure, shortened: as §1
# [18] = system: RARa:RXR (NR concentration 270 nM, RXRa partner concentration 90 nM)
# Procedure, shortened: as §1
# [19] = system: RARa homodimer (NR concentration 270 nM)
# Procedure, shortened: as §1
# [20] = system: RARb:RXRa (NR concentration 270 nM, RXRa partner concentration 90 nM)
# Procedure, shortened: as §1
Sequence,PBM binding z-score [1],PBM binding z-score [2],PBM binding z-score [3],PBM binding z-score [4],PBM binding z-score [5],PBM binding z-score [6],PBM binding z-score [7],PBM binding z-score [8],PBM binding z-score [9],PBM binding z-score [10],PBM binding z-score [11],PBM binding z-score [12],PBM binding z-score [13],PBM binding z-score [14],PBM binding z-score [15],PBM binding z-score [16],PBM binding z-score [17],PBM binding z-score [18],PBM binding z-score [19],PBM binding z-score [20]
TAGCCTAGGTCACTCAGGGGCCAGTATAGAAAGC,3.32,2.18,-0.258,2,-0.123,3.18,2.64,2.29,0.26,1.24,1.65,3.3,0.795,0.141,1.5,1.73,-0.391,3.07,-0.348,3.99
CTCGAAAGGTCGGTTGAGGTGAGGATACGGATAA,3.07,1.84,-0.0492,1.43,-0.104,2.68,0.677,1.09,0.294,1.02,-0.21,1.07,0.312,-0.445,1.24,3.06,0.154,2.64,0.262,3.18
CCTACTGGCCCATTCAGAGGTCATTGATCATATG,2.81,4.4,6.69,3.76,0.83,3.28,0.571,1.44,0.377,1.09,-0.184,0.996,-0.258,-0.298,2.98,4.67,2.7,4.14,1.58,2.81
CCGACTGGGGCACGGTTACCATAACGCACAGCCA,-0.15,-0.079,-0.346,-0.211,-0.878,0.346,1.8,0.982,-0.228,0.391,3.83,4.42,-0.407,-0.566,0.044,-0.353,-0.44,-0.139,-0.261,1.06
GCTTGTAGATCAAGGTTAAGAACGACTAAGCTAA,0.0945,0.622,-0.347,0.349,-0.704,1.59,1.12,2.18,0.429,1.44,1.08,1.15,0.637,-0.445,0.356,0.364,-0.0676,0.827,0.211,0.716
ATAATGAGGTTATTAAGATCAGGGAATTGCGGTC,1.9,2.12,0.684,1.48,1.07,2.81,1.91,2.14,0.859,1.5,3.45,3.21,1.46,0.952,1.12,1.58,0.876,1.76,0.951,1.47
CTAACTAGGTCAAGAGGTCAAAGTCCGCTTCCCG,6.96,6.46,6.71,5.78,2.03,6.55,10.3,8.4,7.88,8.64,8.74,8.7,3.27,2.76,5.39,6.07,2.21,7.15,1.67,5.5
GCATATAGGTAATAAAAGGTGAAAGTCCGATTGT,1.12,4.97,0.418,1.97,-0.165,2.47,1.65,2.12,0.664,1.72,3.99,3.33,0.83,0.676,1.38,0.771,0.163,2.04,0.974,1.12
ACTATTAGTGGACTTAGGGCAACCGATACGACGC,0.086,-0.113,-0.0613,-0.278,0.0908,-0.455,0.923,0.348,0.284,0.211,0.261,0.425,0.622,0.53,-0.531,-0.184,0.307,-0.1,0.447,0.196
ATCTCTAGCTAAAGTTCAGTGAAAGATCGATAGA,0.485,1.83,1.89,1.01,0.585,1.74,1.63,3.25,1.53,2.85,-0.514,0.413,0.743,0.86,1.51,1.8,1.85,1.04,1.01,2.68
TCGAGTAGGTTACCAATGGGGCATTCAGCTTTCT,0.0683,1.23,-0.798,0.966,-0.683,1.26,0.191,1.15,1.14,1.11,3.39,2.58,-0.0498,-0.456,-0.375,0.171,-0.622,0.273,-0.0206,0.992
AGACCAAGGTGATCGTGAGGTCGTTGATACTAAC,1.27,0.891,0.368,0.98,-0.813,1.58,0.415,0.494,0.11,0.313,0.783,0.9,-0.832,-0.109,0.38,2.79,0.858,1.72,-0.21,1.32
ACTATTAGTTGAGACCAGGGCAACCGATAGGTTG,0.433,-0.242,-0.0882,-0.177,0.0937,0.067,0.508,0.263,0.00186,-0.189,0.0901,0.557,0.284,0.911,-0.00507,0.204,0.236,0.191,0.419,0.628
GCTTGTAGATCAAGGTAAAGAAAGACTAAGCTAA,-0.136,-0.278,-0.768,-0.413,-0.986,-0.222,0.0186,0.28,-0.318,-0.167,0.905,0.644,-0.0923,0.000518,-0.791,-0.53,-0.448,0.178,-0.716,-0.161
TCTATTAATTGAAGGGCAACCGACGAGTCCGTTT,0.489,1,1.77,0.808,0.497,1.16,0.0188,1.99,3.93,2.74,2.49,0.956,0.163,1.02,1.56,0.915,1.96,0.829,1.43,1.45
AGAATGAGGTTATACGTAGATCCGGGAAGAAAGT,1.84,1.4,-0.0656,1.27,-0.0516,3.09,1.65,2.1,0.93,1.68,3.81,2.11,0.942,0.253,0.53,0.73,0.508,1.02,0.0175,1.27
GCGACTGGGGCAAACCAGGTTACCATAAGGTTGG,0.393,0.174,-0.329,0.0865,-0.736,1.37,1.43,1.51,-0.386,0.602,4.47,3.82,-1.05,-0.639,-0.0869,0.736,-0.522,0.63,-0.483,0.961
ATCGAAAGGTCGAAGGTGAGTATACCCACCCGAA,4.3,3.8,0.189,2.86,0.5,4.67,4.53,5.13,2.14,4.33,0.0439,2.38,0.373,0.686,1.04,2.96,-0.372,3.94,0.591,3.82
CCTAGTTGCTCAGGAGGTCACACACCGGATATGA,3.45,3.66,2.47,3.74,0.953,4.23,1.96,2.65,0.83,1.79,0.887,2.47,0.559,1.01,3.26,4.39,1.59,4.49,2.6,3.64
GCTATTAGTTTAAAGGGCAACCGAATGATTCTCG,0.917,1.13,0.643,1.42,0.922,2.44,2.98,4.5,2.59,4.67,1.27,1.31,0.587,0.575,1.43,1.09,0.349,1.28,0.262,2.09
CCTAGCAGGCCAGGGCCACTCAAGCATTTCGCTT,-0.787,-0.944,-0.625,-1.04,-1.61,-0.638,-0.367,-1.16,-1.24,-1.48,-0.0979,-0.384,-1.54,-0.795,-0.711,-1.11,-0.775,-0.903,-0.897,0.21
CCTTACGGTTCACTCCAGGTTATAGCATCGGAGT,2.82,6.46,2.54,3.58,0.998,2.21,0.562,0.77,0.224,0.483,0.278,0.401,0.147,1.01,1.62,3.53,1.46,2.25,1.57,1.29
GATACAGGGTCAAGGCCAGAGTGCGCGTATTGAT,6.68,4.01,0.0458,3.51,-0.343,5.4,5.81,5.34,2.09,4,2.75,4.1,0.884,0.0154,3.05,3.92,0.307,4.99,1.02,4.28
TCTTGTAGATCAATAGAGGTTAAGAGAGTGCGCT,1.02,3.23,0.39,1.56,-0.263,1.97,0.0918,1.53,2.37,2.22,1.67,1.07,0.505,0.44,0.687,3.92,0.241,1.73,0.69,0.738
TCATGTAGGTAAACAGGTGAAAGTCCGTAAGTTA,0.441,0.537,-0.185,0.487,-0.709,2.46,3.06,3.74,3.38,3.64,4.93,5.27,0.599,0.663,1.08,0.463,0.296,0.664,0.834,0.451
ACTAGTTGGTCAGCTGAGGGCACACACAATTCGG,0.819,0.0659,0.172,0.183,-0.0227,0.606,0.887,0.572,0.27,0.385,0.794,1.19,-0.0581,0.654,0.538,2.26,0.211,1.13,-0.0752,1.73
ATCGAAAGGTCGTGAGGTGAGTATACAGAAAGGC,5.57,4.25,0.175,3.13,0.435,4.95,4.06,4.39,1.92,3.28,-0.0528,2.47,1.08,1.25,2.77,3.39,0.278,4.21,0.287,4.02
CCGACTGGGGCAAGGTTACTATAACGCACAGCCA,0.258,1.52,-0.118,0.79,-0.963,1.59,3.02,2.98,1.03,2.21,2.98,3.39,0.184,-0.443,0.157,0.274,-0.27,0.867,-0.248,1.38
CGAACTAGGTCAGAACACGACAGTGAAGGATGAT,1.16,0.462,-0.145,0.53,-0.0845,3.26,5.4,4.53,1.68,3.56,7.06,7.2,1.44,1.71,1.06,0.221,0.0475,0.721,0.743,2.84
